Data published in PubChem BioAssay AID624504 (Sanford-Burnham Center for Chemical Genomics, 2012).
Hit rate of the full screen: of about 5,000 compounds, about 3,900 (78%) were called active. The set was probably picked from earlier hits. Not all results are given here. Values without a mark were called inactive. Rule as the data show it: active = inhibition above about 22%; inactive = the rest.

Assay: fluorescence retest of MPTP screen hits in isolated mitochondria, single concentration (AID 624504);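 also: 0% = DMSO vehicle and 100% = positive control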
Conditions: membrane potential, Rhodamine 123 fluorescence, at 10 µM, stronger effect = higher value

Structure (SMILES) | inhibition
N#CCCN(C(=S)Nc1ccc(Cl)c(Cl)c1)C1CCCCC1 | 91.7% (active)
Cc1nn(C)cc1CNC(=O)Nc1ccc(Cl)cc1 | 96.6% (active)
S=C(NCC1COc2ccccc2O1)Nc1ccc(Br)cc1 (stereo unspecified) | 93.1% (active)
Cn1nccc1C(=O)NC1CCCc2c1cnn2-c1ccccc1F (stereo unspecified) | 96.6% (active)
CS(=O)(=O)c1sc(C(=O)NC(=S)Nc2ccc(OC(F)(F)F)cc2)c2c1C=CCC2 | 71.2% (active)
CCCCCCCCCCCCN1C(=O)CSC1c1cccnc1 (stereo unspecified) | 19.9%
CCc1cc2c(N3CCN(c4nnc(CC)s4)CC3)ncnc2s1 | 41.8% (active)
N/C(=N\OC(=O)Nc1ccc(Cl)c(Cl)c1)c1ncc(C(F)(F)F)cc1Cl | 118% (active)
CC(C)(CCl)C(=O)Nc1ccc(Sc2ccc(F)cc2)cc1 | 80.4% (active)
O=C(Nc1cccc(Cl)c1)Nc1ccccc1NS(=O)(=O)c1cccs1 | 89.6% (active)
CCC(C)N1C(=O)S/C(=C/c2ccc(Sc3nc4ccccc4[nH]3)o2)C1=O (stereo unspecified) | 91.4% (active)
CCN(CC)S(=O)(=O)c1ccc(N(C)Cc2ccc(C(F)(F)F)cc2)nc1 | 93.6% (active)
O=C(Nc1nnc(SCc2c(Cl)cccc2Cl)s1)c1cccc([N+](=O)[O-])c1 | 82.1% (active)
Cc1ccc(C)c(NC(=S)NNC(=S)Nc2ccc(C(C)C)cc2)c1 | 85.3% (active)
O=C(c1ccncc1)N1CCN(S(=O)(=O)c2cc(C(F)(F)F)cc(C(F)(F)F)c2)CC1 | 99.7% (active)
Cc1cccc(OCCNC(=O)CSc2ccc(C(F)(F)F)cc2[N+](=O)[O-])c1 | 81.3% (active)
N#Cc1ccc(C(=O)Nc2nc(-c3cccs3)c(C(=O)C(F)(F)F)s2)cc1 | 109% (active)
CCCOc1ccc(C(=O)C(CCC(CNCC)C(=O)c2ccc(OCCC)cc2)CNCC)cc1 (stereo unspecified) | -13.8%
COc1ccc(NS(=O)(=O)c2ccc(Oc3c(C#N)cccc3C#N)cc2)cc1 | 75.8% (active)
COc1ccc(-c2nc3cc(C)ccn3c2NC2CCCCC2)cc1SC1CCCCC1 | 77.5% (active)
C/C(=N\NC(=O)c1ccc(C)cc1)C1C(=O)c2ccccc2C1=O | 58% (active)
COc1cccc(CNc2nc(NCc3ccccc3OC)nc3ccsc23)c1 | 121% (active)
COc1ccc2c(c1)c(=Cc1ccc(N(C)C)cc1)c1cc(-c3ccccc3)[n+](C)n12 | 79.7% (active)
COc1ccc(CCNc2cc(N3CCN(C(=O)c4ccccc4OC)CC3)ccc2[N+](=O)[O-])cc1OC | 47.7% (active)

Structure (SMILES) | inhibition
Cc1c(NC(=S)NCc2ccc(F)cc2)cccc1[N+](=O)[O-] | 78.8% (active)
CN(c1ccccc1)S(=O)(=O)c1cccc(NC(=O)Cc2ccc(Cl)cc2)c1 | 81.2% (active)
COc1ccccc1CNc1nc(Nc2ccccc2Cl)c2sccc2n1 | 67% (active)
Cc1cc(C)c(NC(=O)C[N+](C)(C)CC(O)COc2cccc3ccccc23)c(C)c1 (stereo unspecified) | -17%
Cc1onc(-c2ccccc2)c1C(=O)NNC(=S)NC(=O)c1ccc(F)cc1 | 2.46%
CCCC(C(=O)OCCN(CC)CC)(c1ccccc1)c1ccccc1 | 4.44%
Fc1ccc2[nH]c3c(N4CCSCC4)ncnc3c2c1 | 94% (active)
O=C(CSCc1ccc(Br)cc1)Nc1ccc(S(=O)(=O)N2CCCCCC2)cc1 | 80.4% (active)
O=C(Nc1nnc(SCc2ccccc2Cl)s1)c1cccc([N+](=O)[O-])c1 | 79.5% (active)
COc1ccc(C(=O)NC2CCCc3c2cnn3-c2cccc(C)c2C)c(OC)n1 (stereo unspecified) | 84.1% (active)
COC(=O)c1c(C)[nH]c(C(=O)/C=C/c2ccc(Cl)cc2)c1C | 86.5% (active)
O=C(NNC(=O)c1csc(-c2cccnc2)n1)Nc1ccc(Cl)cc1 | 68.5% (active)
S=C(Nc1cccc(Br)c1)N1CCn2cccc2C1c1cccnc1 (stereo unspecified) | 94.4% (active)
COc1ccc(NC(=O)Nc2ccc3nsnc3c2)cc1 | 84.7% (active)
Cc1cc2ncn(CCCCOc3ccccc3)c2cc1C | 36.7% (active)
COc1ccc(Sc2ccc(NC(=O)c3cccc(Cl)c3)cc2C#N)cc1 | 77.8% (active)
Cc1ccccc1C(=O)NC(=S)Nc1ccc(N2CCN(C(=O)c3ccccc3)CC2)cc1 | 81.8% (active)
CCCc1[nH]nc2c1C(c1c(C)nn(-c3ccccc3)c1Cl)C(C#N)=C(N)O2 (stereo unspecified) | -3.33%
O=C(CSc1nc2ccc([N+](=O)[O-])cc2[nH]1)c1ccc(Cl)cc1 | 76.5% (active)
COc1ccc(S(=O)(=O)Nc2ccc3oc(C)c(C(C)=O)c3c2)cc1 | 63.9% (active)
Cc1cc(C)cc(NC(=S)NCc2ccc(F)cc2)c1 | 57.4% (active)
Cc1cc(C)c(SCCc2ccncc2)c(C)c1 | 95.5% (active)
O=C(COC(=O)c1ccccc1NC(=O)c1ccco1)Nc1ccc2c(c1)OC(F)(F)O2 | 16.6%
CCCCN(CCCC)CCC(O)c1cc2c(Cl)cc(Cl)cc2c2cc(C(F)(F)F)ccc12 (stereo unspecified) | -7.09%

Structure (SMILES) | inhibition
CC(C)N1C(=S)SC(C)(C)C1n1oc(=O)n(-c2ccc(Cl)c(Cl)c2)c1=O (stereo unspecified) | 80.6% (active)
CC(C)OCCCNc1ncnc2c1[nH]c1ccc(F)cc12 | 110% (active)
COc1ccc(-n2c(C)cc(C(=O)CSc3nnc(-c4cccs4)o3)c2C)cc1 | 83% (active)
FC(F)(F)c1cccc(NC(=S)Nc2cccc(Cl)c2)c1 | 96.6% (active)
CC(NC(=S)Nc1ccc(OC(F)F)cc1)c1ccc(F)cc1 (stereo unspecified) | 93.7% (active)
CCn1c(CNC(=O)c2cc(OC)c(OC)c(OC)c2)cc2cc(C)ccc21 | 72.8% (active)
NC[C@H](Cc1ccccc1)NCCc1cc(C(F)(F)F)cc(C(F)(F)F)c1 | -12%
Fc1cc(F)c2nc(Nc3nc4c(F)cccc4s3)sc2c1 | 69.9% (active)
Cc1ccc(Nc2c3c(nc4ccccc24)CCC3)cc1 | 76.8% (active)
Cc1ccc(NC(=O)COc2ccc(-n3ccnc3)cc2)cc1Cl | 94.1% (active)
O=C(/C=C(O)/C=C/c1ccc(O)cc1)/C=C/c1ccc(O)cc1 | 70.7% (active)
Cc1nc(N2CCOCC2)c2c(C)c(C(=O)Nc3ccc(C(F)(F)F)cc3)sc2n1 | 81.9% (active)
Cc1ccc(-c2nc(COC(=O)c3c(C)noc3C)cs2)cc1 | 23.4% (active)
Cc1ccc(NC(=O)Nc2nnc(-c3ccncc3)s2)cc1 | 81.7% (active)
CCCC[C@@H]1CN=C(N)N1CCc1cc(C(F)(F)F)cc(C(F)(F)F)c1 | -7.58%
CCc1ccc(NC(=O)Nc2ccncc2)cc1 | 71.8% (active)
c1ccc(-c2cc3c(NCC4COc5ccccc5O4)ncnc3s2)cc1 (stereo unspecified) | 70.6% (active)
CCCc1ccc(-c2c(C)sc(NC(=O)c3ccnn3C)c2C#N)cc1 | 90.5% (active)
CCCCOc1ccc(CSC(=N)N)cc1[N+](=O)[O-] | -5.28%
FC(F)Oc1ccc(NC(=S)NCc2ccco2)cc1Cl | 97.6% (active)
COc1ccc(/C=C(/CC(=O)Nc2ccc(C)cc2)c2nc3ccccc3s2)cc1 | -7.49%
O=c1c(-c2ccc3c(c2)OCCO3)c(C(F)(F)F)oc2cc(O)cc(O)c12 | 80.7% (active)
COc1cccc(CNS(=O)(=O)c2ccc3c(c2)CC(C)N3C(=O)C2CCC2)c1 (stereo unspecified) | 91.1% (active)
Cc1cc(C(=O)CSc2nc(N)cc(=O)[nH]2)c(C)n1-c1cccc(F)c1 | 59% (active)

Structure (SMILES) | inhibition
CN(C)Cc1ccccc1C1(O)c2ccccc2CSc2ccccc21 (stereo unspecified) | -8.88%
Fc1ccccc1CNC(=S)Nc1ccc(Cl)cc1 | 90.7% (active)
O=[N+]([O-])c1cc(Cl)cc(/C=N/NC(=S)Nc2cc(S(=O)(=O)N3CCOCC3)ccc2Cl)c1O | 5.99%
Cc1nc(CNS(=O)(=O)c2ccc(Oc3ccccc3)cc2)cs1 | 88.2% (active)
O=C(C/C(=N\NC(=O)c1ccccc1Br)C(F)(F)F)c1cccs1 | 82.3% (active)
O=C(Nc1ccccc1)Nc1nc2ccccc2s1 | 80.6% (active)
Cc1ccc2nnn(Cc3cccc(C(C)(C)C)c3O)c2c1 | 98.9% (active)
C=CCSc1nsc(NC(=O)Nc2cccc(C(C)=O)c2)n1 | 84.6% (active)
O=C(Cc1c(F)cccc1Cl)Nc1ncc([N+](=O)[O-])s1 | 98.1% (active)
Cc1ccc(NC(=O)CN(C)CC(=O)Nc2cccc(F)c2)cc1[N+](=O)[O-] | 100% (active)
CC(=N\NC(=O)c1cc(Br)ccc1O)/C(=N/O)C(=O)Nc1ccccc1 | 78.4% (active)
Cc1csc(NC(=S)Nc2cccc(Cl)c2)n1 | 73.4% (active)
COc1ccc(CNc2ncnc3ccccc23)cc1 | 71.8% (active)
CSc1nccc(NC(=O)c2ccc(C(C)(C)C)cc2)n1 | 91.4% (active)
CCCCOC(=O)CNc1nnc(SCC(=O)OCC)[nH]c1=O | -7.97%
CN(C)Cc1ccc(F)cc1Sc1cc(Cl)ccc1Cl | -3.35%
COc1ccc(/C=C2/SC(=O)N(CCCCCC(=O)Nc3ccccc3C(=O)O)C2=S)cc1 | 46.1% (active)
Cc1ccc(NC(=O)Nc2cc(-c3ccccc3)nn2C)cc1Cl | 69.1% (active)
O=C(Nc1ccc2ccccc2c1)Nc1ccc2snnc2c1 | 47.9% (active)
CN(c1cccc(NC(=O)Nc2ccc(Cl)cc2)c1)S(C)(=O)=O | 91.2% (active)
Cc1cc(OCCCC(=O)NCCN2C(=O)S/C(=C\c3cccnc3)C2=O)ccc1Cl | 68.6% (active)
CC1=C/C(=N\OS(=O)(=O)c2ccccc2)C=CC1=O | 92.7% (active)
COc1ccc(S(=O)(=O)NCCCCOc2ccc(Cl)cc2)cc1 | 88.4% (active)
O=C(Nc1ccc(Cl)cc1)Nc1nnc(/C=C/c2ccccc2)s1 | 67% (active)
